The text below walks through data of PMC7862700, “An all-to-all approach to the identification of sequence-specific readers for epigenetic DNA modifications on cytosine”.

Experiment in all cases: DAPPL (digital affinity profiling via proximity ligation, sequencing); 10 mM Tris-HCl pH 7.5, 50 mM NaCl, 1 mM DTT, 4% glycerol, room temperature, 30 min; GST-TFs on glutathione beads, 16-mer random dsDNA library, 0.1% formaldehyde crosslink after washing; high values mean tight binding
The target of one assay is T1, FEV (Homo sapiens, UniProt Q99581 1-238).
T1 sequence: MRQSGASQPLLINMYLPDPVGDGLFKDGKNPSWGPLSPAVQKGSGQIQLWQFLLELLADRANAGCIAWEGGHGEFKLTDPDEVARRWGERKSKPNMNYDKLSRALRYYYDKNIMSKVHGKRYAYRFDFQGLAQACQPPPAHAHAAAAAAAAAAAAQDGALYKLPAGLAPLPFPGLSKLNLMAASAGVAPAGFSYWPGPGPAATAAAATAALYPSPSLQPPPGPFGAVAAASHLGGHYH
To be noted: protein: recombinant; tags: N-terminal GST; dsDNA, one strand shown. The method, boiled down:
(§1)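 Human transcription factors were made in yeast as GST fusions, captured on glutathione beads and barcoded with DNA. With a tag-only sample included, the pool was incubated with 200 nmole of a random double-stranded 16-mer DNA library in Tris/NaCl/DTT/glycerol buffer at room temperature for 30 min, then crosslinked with 0.1% formaldehyde after washing, ligated by proximity, amplified and sequenced. For binding signal, each hexamer's read frequency for a factor is divided by its frequency for the tag-only sample.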

The target of a further assay is ETV5 (Homo sapiens, UniProt P41161 1-510). The following applies: protein: recombinant; tags: N-terminal GST; dsDNA, one strand shown. The method in brief:
as §1

For the next assay, the target named is HSF1 (Homo sapiens, UniProt Q00613 1-529). To be noted: protein: recombinant; tags: N-terminal GST; chain copies: 3; dsDNA, one strand shown. The method, boiled down: as §1
A further assay concerns the target T2, SPIC (Homo sapiens, UniProt Q8N5J4 1-248).
T2 sequence: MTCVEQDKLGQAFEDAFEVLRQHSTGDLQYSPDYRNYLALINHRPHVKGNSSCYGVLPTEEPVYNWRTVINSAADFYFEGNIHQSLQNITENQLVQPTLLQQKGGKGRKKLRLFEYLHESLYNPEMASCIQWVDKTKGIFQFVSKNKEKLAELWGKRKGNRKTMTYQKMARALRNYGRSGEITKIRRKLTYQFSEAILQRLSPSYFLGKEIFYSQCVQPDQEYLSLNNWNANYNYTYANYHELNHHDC
The following applies: protein: recombinant; tags: N-terminal GST; dsDNA, one strand shown. The method in brief:
as §1

For another assay, the target named is ELF4 (Homo sapiens, UniProt Q99607 1-663). To be noted: protein: recombinant; tags: N-terminal GST; dsDNA, one strand shown. The method in brief: as §1
For a further assay, the target named is T3, ELK4 (Homo sapiens, UniProt P28324-2 1-405).
T3 sequence: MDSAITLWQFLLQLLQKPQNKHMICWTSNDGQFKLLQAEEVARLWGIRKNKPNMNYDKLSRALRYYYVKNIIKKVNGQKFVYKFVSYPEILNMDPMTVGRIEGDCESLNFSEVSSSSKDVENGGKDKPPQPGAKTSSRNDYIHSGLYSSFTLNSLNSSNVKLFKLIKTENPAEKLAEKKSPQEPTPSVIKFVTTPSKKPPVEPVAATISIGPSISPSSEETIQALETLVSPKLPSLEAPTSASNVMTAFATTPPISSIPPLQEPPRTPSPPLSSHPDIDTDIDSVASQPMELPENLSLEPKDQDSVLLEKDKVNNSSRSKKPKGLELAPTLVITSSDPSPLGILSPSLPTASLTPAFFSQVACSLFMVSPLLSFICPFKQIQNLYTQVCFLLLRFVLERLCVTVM
To be noted: protein: recombinant; tags: N-terminal GST; dsDNA, one strand shown. The method in brief: as §1

The target in a further assay is T4, ETV2 (Homo sapiens, UniProt O00321 1-342).
T4 sequence: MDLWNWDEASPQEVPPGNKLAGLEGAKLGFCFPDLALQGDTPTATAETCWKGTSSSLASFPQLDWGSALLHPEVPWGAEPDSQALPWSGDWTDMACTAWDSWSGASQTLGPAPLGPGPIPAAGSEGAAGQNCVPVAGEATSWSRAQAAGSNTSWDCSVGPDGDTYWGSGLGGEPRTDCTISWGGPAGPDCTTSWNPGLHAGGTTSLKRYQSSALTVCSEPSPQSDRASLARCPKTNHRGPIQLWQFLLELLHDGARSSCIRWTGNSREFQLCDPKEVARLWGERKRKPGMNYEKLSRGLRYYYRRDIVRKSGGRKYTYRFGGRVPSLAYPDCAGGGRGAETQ
The following applies: protein: recombinant; tags: N-terminal GST; dsDNA, one strand shown. The method, boiled down:
as §1

Another assay concerns the target T5, ELF3 (Homo sapiens, UniProt P78545 1-371).
T5 sequence: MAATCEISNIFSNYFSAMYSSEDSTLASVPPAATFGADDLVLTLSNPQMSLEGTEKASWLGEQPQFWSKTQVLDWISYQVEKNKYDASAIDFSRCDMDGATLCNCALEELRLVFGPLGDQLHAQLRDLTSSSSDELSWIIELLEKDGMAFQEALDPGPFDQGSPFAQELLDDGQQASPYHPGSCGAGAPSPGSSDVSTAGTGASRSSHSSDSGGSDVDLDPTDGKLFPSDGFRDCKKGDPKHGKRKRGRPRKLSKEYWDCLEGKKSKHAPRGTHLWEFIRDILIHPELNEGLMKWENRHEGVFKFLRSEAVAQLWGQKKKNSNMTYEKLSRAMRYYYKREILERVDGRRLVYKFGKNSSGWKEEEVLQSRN
To be noted: protein: recombinant; tags: N-terminal GST; dsDNA, one strand shown. The method, boiled down:
as §1

Another assay deals with CRX (Homo sapiens, UniProt O43186 1-299). To be noted: protein: recombinant; tags: N-terminal GST; dsDNA, one strand shown. The method, boiled down: as §1
The next assay deals with ETV1 (Homo sapiens, UniProt P50549 1-477). To be noted: protein: recombinant; tags: N-terminal GST; dsDNA, one strand shown. The method, boiled down:
as §1

The target in the next assay is T6, ERF (Homo sapiens, UniProt P50548 1-548).
T6 sequence: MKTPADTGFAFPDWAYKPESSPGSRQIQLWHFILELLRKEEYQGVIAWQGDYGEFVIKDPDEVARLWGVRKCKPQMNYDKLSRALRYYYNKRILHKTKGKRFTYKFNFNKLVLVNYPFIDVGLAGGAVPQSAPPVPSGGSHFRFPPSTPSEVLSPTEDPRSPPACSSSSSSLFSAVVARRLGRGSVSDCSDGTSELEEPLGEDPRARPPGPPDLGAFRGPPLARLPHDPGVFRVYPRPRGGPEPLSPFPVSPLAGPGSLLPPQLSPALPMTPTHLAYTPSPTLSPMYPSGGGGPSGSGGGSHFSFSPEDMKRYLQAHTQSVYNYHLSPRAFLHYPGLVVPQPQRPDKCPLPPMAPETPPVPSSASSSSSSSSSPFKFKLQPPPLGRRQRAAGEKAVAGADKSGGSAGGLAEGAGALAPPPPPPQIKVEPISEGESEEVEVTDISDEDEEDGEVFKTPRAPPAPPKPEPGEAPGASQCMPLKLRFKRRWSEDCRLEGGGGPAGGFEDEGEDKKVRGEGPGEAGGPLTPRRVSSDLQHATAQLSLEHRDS
To be noted: protein: recombinant; tags: N-terminal GST; dsDNA, one strand shown. The method in brief:
as §1

A further assay addresses T7, ETV3L (Homo sapiens, UniProt Q6ZN32 1-361).
T7 sequence: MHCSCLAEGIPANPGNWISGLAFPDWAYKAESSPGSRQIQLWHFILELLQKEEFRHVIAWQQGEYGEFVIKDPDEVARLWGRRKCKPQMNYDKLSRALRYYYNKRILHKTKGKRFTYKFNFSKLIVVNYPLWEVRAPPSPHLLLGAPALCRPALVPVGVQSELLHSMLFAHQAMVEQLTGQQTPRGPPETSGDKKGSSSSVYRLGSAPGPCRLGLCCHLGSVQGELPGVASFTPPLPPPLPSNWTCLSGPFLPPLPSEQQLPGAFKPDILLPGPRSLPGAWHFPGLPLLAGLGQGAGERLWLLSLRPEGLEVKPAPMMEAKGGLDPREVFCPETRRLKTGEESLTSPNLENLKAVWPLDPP
The following applies: protein: recombinant; tags: N-terminal GST; dsDNA, one strand shown. The method in brief:
as §1

The target of a further assay is T8, ETS2 (Homo sapiens, UniProt P15036 1-469).
T8 sequence: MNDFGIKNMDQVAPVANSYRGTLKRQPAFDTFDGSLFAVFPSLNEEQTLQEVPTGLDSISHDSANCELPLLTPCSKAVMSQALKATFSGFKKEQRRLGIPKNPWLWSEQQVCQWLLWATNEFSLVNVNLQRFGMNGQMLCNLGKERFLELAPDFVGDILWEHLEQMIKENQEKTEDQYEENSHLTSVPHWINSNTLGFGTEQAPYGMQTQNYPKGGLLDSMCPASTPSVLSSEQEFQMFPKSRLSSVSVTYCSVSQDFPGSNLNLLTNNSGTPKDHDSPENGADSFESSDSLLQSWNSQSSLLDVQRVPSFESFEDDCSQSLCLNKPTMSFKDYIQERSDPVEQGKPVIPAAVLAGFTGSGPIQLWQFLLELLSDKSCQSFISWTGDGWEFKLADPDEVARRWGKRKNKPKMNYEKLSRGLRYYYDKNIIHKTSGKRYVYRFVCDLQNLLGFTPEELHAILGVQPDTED
To be noted: protein: recombinant; tags: N-terminal GST; dsDNA, one strand shown. The method, boiled down:
as §1

The target in another assay is T9, SPDEF (Homo sapiens, UniProt O95238 1-335).
T9 sequence: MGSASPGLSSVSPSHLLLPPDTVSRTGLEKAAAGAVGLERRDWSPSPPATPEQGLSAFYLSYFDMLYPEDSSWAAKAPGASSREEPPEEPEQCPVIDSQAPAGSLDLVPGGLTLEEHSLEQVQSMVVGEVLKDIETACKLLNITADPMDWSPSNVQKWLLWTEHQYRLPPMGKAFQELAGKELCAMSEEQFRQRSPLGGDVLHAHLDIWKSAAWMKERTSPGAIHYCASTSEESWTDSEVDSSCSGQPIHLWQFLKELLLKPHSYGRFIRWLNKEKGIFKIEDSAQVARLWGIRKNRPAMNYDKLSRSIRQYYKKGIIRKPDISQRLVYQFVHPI
The following applies: protein: recombinant; tags: N-terminal GST; dsDNA, one strand shown. The method in brief: as §1

For a further assay, the target named is T10, ETV7 (Homo sapiens, UniProt Q9Y603 1-341).
T10 sequence: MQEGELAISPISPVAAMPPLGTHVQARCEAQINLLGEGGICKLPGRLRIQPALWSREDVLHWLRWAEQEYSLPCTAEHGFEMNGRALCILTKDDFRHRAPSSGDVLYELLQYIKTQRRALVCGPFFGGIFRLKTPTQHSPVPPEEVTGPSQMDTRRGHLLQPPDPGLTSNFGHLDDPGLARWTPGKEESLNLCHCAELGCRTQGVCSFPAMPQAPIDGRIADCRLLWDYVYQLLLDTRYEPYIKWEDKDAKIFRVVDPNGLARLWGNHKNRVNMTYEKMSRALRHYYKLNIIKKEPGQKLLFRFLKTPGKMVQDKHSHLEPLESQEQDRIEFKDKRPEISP
To be noted: protein: recombinant; tags: N-terminal GST; dsDNA, one strand shown. The method in brief:
as §1

The next assay deals with T11, ELF5 (Homo sapiens, UniProt Q9UKW6-2 1-255).
T11 sequence: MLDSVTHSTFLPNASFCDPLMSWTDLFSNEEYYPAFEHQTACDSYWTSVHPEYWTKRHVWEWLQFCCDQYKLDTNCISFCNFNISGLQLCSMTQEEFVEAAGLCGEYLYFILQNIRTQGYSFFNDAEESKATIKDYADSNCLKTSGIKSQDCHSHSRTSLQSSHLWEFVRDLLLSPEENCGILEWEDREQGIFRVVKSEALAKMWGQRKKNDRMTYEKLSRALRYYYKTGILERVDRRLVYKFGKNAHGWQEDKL
The following applies: protein: recombinant; tags: N-terminal GST; dsDNA, one strand shown. The method, boiled down:
as §1

Another assay has as its target T12, ETV3 (Homo sapiens, UniProt P41162-2 1-143).
T12 sequence: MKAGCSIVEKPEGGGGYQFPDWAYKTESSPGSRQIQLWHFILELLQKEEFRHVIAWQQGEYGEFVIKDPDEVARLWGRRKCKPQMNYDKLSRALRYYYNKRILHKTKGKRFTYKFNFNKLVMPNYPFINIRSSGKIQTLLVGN
To be noted: protein: recombinant; tags: N-terminal GST; dsDNA, one strand shown. The method, boiled down:
as §1

For a further assay, the target named is ETV6 (Homo sapiens, UniProt P41212 1-452). To be noted: protein: recombinant; tags: N-terminal GST; dsDNA, one strand shown. The method, boiled down:
as §1

ETV5, sequence (P41161 whole entry): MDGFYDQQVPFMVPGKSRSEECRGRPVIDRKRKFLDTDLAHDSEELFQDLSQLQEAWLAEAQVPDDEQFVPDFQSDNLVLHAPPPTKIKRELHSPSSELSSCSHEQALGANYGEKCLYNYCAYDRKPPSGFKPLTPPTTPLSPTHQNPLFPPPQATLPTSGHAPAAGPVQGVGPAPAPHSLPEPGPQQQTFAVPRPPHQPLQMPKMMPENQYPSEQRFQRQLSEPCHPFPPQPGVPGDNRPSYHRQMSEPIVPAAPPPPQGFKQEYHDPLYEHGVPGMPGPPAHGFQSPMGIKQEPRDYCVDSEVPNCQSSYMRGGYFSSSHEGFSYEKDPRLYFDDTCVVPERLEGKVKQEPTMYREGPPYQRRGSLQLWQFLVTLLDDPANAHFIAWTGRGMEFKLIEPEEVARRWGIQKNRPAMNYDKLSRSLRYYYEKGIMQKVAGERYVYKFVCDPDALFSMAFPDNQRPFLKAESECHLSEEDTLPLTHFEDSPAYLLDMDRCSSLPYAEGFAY
CRX, sequence (O43186 whole entry): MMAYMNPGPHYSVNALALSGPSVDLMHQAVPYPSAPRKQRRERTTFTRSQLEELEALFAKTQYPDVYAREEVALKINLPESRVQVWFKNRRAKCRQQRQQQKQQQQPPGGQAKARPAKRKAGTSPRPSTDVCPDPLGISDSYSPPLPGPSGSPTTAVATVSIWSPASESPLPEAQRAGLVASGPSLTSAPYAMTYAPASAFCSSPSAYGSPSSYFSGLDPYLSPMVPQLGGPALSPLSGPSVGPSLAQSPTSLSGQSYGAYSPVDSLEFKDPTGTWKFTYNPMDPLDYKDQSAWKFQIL
HSF1, sequence (Q00613 whole entry): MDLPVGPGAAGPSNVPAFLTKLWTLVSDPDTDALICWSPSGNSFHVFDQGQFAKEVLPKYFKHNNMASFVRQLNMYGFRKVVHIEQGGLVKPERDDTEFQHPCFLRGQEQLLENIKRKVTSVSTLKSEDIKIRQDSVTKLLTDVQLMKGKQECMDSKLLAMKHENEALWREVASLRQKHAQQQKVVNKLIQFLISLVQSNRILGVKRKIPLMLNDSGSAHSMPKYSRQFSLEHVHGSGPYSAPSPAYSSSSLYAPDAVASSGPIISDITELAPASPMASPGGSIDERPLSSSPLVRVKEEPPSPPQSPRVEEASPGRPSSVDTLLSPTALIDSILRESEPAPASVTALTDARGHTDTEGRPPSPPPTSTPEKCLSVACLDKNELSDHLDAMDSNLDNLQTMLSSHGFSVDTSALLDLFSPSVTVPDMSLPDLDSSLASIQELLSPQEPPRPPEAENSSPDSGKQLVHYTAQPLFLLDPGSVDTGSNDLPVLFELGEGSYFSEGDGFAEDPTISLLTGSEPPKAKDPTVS
ETV6, sequence (P41212 whole entry): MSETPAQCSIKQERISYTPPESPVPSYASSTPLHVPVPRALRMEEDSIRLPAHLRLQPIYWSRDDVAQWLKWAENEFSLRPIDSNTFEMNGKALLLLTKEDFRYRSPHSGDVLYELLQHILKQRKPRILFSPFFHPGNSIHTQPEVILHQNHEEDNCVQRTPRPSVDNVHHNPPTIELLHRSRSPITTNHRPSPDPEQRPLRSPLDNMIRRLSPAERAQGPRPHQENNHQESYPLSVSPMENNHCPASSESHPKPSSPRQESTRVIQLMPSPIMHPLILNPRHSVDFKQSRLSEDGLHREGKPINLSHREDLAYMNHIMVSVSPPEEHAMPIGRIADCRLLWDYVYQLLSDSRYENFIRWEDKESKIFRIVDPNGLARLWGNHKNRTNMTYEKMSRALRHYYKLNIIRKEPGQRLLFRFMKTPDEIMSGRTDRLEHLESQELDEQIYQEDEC
ETV1, sequence (P50549 whole entry): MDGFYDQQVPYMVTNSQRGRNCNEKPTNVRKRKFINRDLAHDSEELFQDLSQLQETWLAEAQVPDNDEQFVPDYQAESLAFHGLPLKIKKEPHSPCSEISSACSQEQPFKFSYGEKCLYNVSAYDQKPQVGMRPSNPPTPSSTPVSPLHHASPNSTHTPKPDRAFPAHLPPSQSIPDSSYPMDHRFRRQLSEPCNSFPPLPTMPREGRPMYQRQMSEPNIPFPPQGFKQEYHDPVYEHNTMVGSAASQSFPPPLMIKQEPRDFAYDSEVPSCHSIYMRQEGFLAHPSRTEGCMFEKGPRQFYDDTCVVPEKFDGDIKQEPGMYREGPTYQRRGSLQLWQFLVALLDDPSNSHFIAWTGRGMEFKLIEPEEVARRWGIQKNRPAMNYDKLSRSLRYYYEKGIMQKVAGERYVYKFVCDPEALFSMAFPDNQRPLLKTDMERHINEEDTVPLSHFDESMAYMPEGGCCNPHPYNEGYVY
ELF4, sequence (Q99607 whole entry): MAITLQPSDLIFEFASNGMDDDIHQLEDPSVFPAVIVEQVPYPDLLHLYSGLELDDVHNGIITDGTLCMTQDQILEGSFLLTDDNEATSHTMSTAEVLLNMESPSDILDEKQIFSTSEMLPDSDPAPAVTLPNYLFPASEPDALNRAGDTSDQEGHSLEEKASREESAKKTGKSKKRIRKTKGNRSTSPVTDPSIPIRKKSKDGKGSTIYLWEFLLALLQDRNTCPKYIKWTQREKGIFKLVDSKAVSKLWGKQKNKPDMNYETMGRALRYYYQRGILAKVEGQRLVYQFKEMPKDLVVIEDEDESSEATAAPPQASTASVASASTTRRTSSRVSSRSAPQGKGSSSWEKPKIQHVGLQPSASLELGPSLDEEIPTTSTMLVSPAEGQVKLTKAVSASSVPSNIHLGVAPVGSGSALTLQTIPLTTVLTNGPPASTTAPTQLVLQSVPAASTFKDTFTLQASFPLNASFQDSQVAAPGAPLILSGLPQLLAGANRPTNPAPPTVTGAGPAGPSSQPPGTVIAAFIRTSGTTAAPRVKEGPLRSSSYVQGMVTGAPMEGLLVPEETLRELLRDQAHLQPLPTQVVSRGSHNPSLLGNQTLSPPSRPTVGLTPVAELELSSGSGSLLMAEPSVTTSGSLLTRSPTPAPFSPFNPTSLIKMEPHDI

As for TTAACG, the binding signal with FEV is 1.13 fold enrichment (6-mer frequency, TF over GST control); with ETV5, 1.22 fold enrichment (6-mer frequency, TF over GST control); in the assay with HSF1 it was 1.73 fold enrichment (6-mer frequency, TF over GST control); in the assay with SPIC, 1.11 fold enrichment (6-mer frequency, TF over GST control); in the assay with ELF4, 1.15 fold enrichment (6-mer frequency, TF over GST control); with ELK4, 1.17 fold enrichment (6-mer frequency, TF over GST control). Moreover, the binding signal with ETV2 was 1.17 fold enrichment (6-mer frequency, TF over GST control); in the assay with ELF3, 1.27 fold enrichment (6-mer frequency, TF over GST control); in the assay with CRX, 2.66 fold enrichment (6-mer frequency, TF over GST control); with ETV1 it was 1.19 fold enrichment (6-mer frequency, TF over GST control); in the assay with ERF, 1.15 fold enrichment (6-mer frequency, TF over GST control); with ETV3L it was 1.17 fold enrichment (6-mer frequency, TF over GST control). The binding signal was 1.23 fold enrichment (6-mer frequency, TF over GST control) with ETS2; 1.23 fold enrichment (6-mer frequency, TF over GST control) with SPDEF; 1.13 fold enrichment (6-mer frequency, TF over GST control) with ETV7; 1.14 fold enrichment (6-mer frequency, TF over GST control) with ELF5; 1.16 fold enrichment (6-mer frequency, TF over GST control) in the assay with ETV3; 1.17 fold enrichment (6-mer frequency, TF over GST control) with ETV6.
